# Experimental data taken from paper PMC7862700, “An all-to-all approach to the identification of sequence-specific readers for epigenetic DNA modifications on cytosine”.
# Experiments:
# Assay in all cases: DAPPL (digital affinity profiling via proximity ligation, sequencing); 10 mM Tris-HCl pH 7.5, 50 mM NaCl, 1 mM DTT, 4% glycerol, room temperature, 30 min; GST-TFs on glutathione beads, 16-mer random dsDNA library, 0.1% formaldehyde crosslink after washing; high values mean tight binding
# [1] = target: T1, FEV (Homo sapiens, UniProt Q99581 1-238); settings: protein: recombinant; tags: N-terminal GST; dsDNA, one strand shown
# T1 sequence: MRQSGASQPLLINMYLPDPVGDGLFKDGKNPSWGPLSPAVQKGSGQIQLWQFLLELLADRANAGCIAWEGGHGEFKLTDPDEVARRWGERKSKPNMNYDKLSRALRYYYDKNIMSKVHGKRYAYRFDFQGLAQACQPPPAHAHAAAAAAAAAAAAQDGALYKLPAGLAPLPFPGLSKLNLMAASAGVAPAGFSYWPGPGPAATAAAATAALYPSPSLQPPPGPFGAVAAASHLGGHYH
# Method in brief: (§1)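 Sequencing on an Illumina NextSeq500 followed washing, crosslinking with 0.1% formaldehyde, proximity ligation (BsaI/T4 ligase, 1 h, 37 °C) and PCR amplification of pools that had been incubated for 30 min at room temperature with 200 nmole of a random double-stranded 16-mer DNA library in Tris/NaCl/DTT/glycerol buffer. Each pool held DNA-barcoded human transcription factors, expressed in yeast as GST fusions and captured on glutathione beads, plus a tag-only sample. Binding signal is a hexamer's read frequency for a factor divided by its frequency in the tag-only sample.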
# [2] = target: ETV5 (Homo sapiens, UniProt P41161 1-510); settings: protein: recombinant; tags: N-terminal GST; dsDNA, one strand shown
# ETV5, sequence (P41161 whole entry): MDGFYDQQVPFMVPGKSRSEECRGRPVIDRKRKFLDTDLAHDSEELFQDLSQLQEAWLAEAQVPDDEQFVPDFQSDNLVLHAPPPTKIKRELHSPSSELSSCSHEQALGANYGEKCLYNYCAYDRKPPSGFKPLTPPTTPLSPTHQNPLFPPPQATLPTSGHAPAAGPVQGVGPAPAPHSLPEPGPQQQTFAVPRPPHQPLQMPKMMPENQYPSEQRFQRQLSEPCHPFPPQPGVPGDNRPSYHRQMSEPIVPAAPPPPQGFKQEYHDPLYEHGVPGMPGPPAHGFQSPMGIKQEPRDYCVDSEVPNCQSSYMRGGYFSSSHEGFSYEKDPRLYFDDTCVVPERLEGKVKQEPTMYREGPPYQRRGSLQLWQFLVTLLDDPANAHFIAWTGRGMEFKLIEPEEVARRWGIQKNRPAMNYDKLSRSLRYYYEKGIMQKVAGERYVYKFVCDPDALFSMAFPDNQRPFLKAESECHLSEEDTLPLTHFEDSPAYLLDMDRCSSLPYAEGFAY
# Method in brief: as §1
# [3] = target: HSF1 (Homo sapiens, UniProt Q00613 1-529); settings: protein: recombinant; tags: N-terminal GST; chain copies: 3; dsDNA, one strand shown
# HSF1, sequence (Q00613 whole entry): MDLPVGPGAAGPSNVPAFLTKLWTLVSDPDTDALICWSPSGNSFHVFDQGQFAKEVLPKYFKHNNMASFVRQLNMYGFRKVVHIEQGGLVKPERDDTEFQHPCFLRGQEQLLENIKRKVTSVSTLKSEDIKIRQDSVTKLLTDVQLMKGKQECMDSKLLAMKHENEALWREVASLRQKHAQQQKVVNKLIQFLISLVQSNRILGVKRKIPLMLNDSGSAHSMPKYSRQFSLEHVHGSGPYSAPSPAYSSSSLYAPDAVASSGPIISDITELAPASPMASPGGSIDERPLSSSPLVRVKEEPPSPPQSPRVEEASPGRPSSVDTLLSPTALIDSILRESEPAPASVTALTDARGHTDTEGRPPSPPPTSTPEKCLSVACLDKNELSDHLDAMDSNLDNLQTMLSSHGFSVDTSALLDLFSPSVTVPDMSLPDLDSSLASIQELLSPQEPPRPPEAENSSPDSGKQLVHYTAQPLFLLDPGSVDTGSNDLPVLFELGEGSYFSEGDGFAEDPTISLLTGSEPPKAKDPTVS
# Method in brief: as §1
# [4] = target: T2, SPIC (Homo sapiens, UniProt Q8N5J4 1-248); settings: protein: recombinant; tags: N-terminal GST; dsDNA, one strand shown
# T2 sequence: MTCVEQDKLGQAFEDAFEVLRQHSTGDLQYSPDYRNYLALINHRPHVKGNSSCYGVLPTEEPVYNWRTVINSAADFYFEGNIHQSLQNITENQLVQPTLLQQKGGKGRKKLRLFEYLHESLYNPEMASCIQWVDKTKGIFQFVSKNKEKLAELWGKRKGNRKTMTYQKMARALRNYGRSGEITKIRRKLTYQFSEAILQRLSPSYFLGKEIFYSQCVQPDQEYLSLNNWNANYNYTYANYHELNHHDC
# Method in brief: as §1
# [5] = target: ELF4 (Homo sapiens, UniProt Q99607 1-663); settings: protein: recombinant; tags: N-terminal GST; dsDNA, one strand shown
# ELF4, sequence (Q99607 whole entry): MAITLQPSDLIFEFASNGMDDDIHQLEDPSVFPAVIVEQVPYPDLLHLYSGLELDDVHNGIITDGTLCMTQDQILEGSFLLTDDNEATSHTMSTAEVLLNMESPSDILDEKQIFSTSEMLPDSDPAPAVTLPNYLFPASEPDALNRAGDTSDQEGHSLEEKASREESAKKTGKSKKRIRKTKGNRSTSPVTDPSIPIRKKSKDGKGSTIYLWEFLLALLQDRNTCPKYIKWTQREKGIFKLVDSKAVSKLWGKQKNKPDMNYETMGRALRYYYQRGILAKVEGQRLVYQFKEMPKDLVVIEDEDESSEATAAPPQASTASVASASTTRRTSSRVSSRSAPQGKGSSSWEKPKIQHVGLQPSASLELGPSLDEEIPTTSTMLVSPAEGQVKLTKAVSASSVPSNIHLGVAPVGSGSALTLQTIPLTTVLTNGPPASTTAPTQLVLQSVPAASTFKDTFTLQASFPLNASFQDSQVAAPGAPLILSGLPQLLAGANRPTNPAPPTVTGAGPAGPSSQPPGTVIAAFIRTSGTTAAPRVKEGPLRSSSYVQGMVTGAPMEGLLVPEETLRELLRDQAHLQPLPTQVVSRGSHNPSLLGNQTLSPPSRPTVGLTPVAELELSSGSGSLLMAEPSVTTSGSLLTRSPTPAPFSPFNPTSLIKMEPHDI
# Method in brief: as §1
# [6] = target: T3, ELK4 (Homo sapiens, UniProt P28324-2 1-405); settings: protein: recombinant; tags: N-terminal GST; dsDNA, one strand shown
# T3 sequence: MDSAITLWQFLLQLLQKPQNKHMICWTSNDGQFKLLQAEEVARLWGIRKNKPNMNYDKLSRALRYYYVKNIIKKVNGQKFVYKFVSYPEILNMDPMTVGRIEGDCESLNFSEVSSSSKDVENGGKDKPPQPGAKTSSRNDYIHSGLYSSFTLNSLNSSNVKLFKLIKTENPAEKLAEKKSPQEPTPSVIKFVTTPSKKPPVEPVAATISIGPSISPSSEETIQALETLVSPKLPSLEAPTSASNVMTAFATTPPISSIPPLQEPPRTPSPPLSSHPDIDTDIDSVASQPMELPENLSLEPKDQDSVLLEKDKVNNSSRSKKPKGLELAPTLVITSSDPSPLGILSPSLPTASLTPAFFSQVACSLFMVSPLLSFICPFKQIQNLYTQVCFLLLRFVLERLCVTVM
# Method in brief: as §1
# [7] = target: T4, ETV2 (Homo sapiens, UniProt O00321 1-342); settings: protein: recombinant; tags: N-terminal GST; dsDNA, one strand shown
# T4 sequence: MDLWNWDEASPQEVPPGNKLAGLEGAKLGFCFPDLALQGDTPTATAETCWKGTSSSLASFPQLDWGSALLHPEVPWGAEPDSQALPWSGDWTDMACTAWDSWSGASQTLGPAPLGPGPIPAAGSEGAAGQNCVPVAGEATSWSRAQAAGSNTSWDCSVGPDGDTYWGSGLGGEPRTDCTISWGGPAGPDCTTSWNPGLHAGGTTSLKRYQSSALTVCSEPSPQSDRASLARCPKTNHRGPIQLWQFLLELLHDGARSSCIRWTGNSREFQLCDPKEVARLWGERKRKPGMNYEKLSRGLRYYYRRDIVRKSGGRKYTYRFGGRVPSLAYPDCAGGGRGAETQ
# Method in brief: as §1
# [8] = target: T5, ELF3 (Homo sapiens, UniProt P78545 1-371); settings: protein: recombinant; tags: N-terminal GST; dsDNA, one strand shown
# T5 sequence: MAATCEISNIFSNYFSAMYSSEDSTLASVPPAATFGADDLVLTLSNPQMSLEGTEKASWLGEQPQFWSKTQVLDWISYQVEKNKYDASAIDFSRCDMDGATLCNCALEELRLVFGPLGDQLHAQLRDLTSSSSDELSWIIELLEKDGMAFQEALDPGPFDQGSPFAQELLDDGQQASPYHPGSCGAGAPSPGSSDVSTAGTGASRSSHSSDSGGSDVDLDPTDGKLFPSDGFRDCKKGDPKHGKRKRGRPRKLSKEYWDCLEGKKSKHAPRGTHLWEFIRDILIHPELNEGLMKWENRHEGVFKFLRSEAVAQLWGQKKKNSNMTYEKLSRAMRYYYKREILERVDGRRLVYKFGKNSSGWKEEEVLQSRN
# Method in brief: as §1
# [9] = target: CRX (Homo sapiens, UniProt O43186 1-299); settings: protein: recombinant; tags: N-terminal GST; dsDNA, one strand shown
# CRX, sequence (O43186 whole entry): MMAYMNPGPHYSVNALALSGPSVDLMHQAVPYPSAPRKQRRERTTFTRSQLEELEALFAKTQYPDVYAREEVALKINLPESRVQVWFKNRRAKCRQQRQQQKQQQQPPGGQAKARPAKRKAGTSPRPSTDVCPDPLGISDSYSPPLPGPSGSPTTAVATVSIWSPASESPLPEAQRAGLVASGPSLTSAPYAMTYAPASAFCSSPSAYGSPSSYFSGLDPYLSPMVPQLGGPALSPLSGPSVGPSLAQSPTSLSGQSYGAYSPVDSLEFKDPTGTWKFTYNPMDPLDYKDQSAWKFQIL
# Method in brief: as §1
# [10] = target: ETV1 (Homo sapiens, UniProt P50549 1-477); settings: protein: recombinant; tags: N-terminal GST; dsDNA, one strand shown
# ETV1, sequence (P50549 whole entry): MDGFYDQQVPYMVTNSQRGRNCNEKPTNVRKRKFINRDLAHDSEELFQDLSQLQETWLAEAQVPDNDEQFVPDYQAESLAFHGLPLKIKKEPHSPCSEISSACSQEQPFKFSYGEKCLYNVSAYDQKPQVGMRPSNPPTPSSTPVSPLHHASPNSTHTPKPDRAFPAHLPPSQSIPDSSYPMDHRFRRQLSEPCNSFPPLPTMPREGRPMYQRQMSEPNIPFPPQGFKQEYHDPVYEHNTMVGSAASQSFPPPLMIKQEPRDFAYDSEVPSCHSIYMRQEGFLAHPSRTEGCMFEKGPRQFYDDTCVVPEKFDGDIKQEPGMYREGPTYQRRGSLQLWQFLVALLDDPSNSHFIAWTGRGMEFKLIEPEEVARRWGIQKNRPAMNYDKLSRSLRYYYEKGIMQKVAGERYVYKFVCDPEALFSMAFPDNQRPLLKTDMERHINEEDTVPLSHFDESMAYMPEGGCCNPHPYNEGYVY
# Method in brief: as §1
sequence,measurement,setting,value
CCCCTC,binding signal,[1],"1.41 fold enrichment (6-mer frequency, TF over GST control)"
same,binding signal,[2],"1.37 fold enrichment (6-mer frequency, TF over GST control)"
same,binding signal,[3],"1.13 fold enrichment (6-mer frequency, TF over GST control)"
same,binding signal,[4],"1.17 fold enrichment (6-mer frequency, TF over GST control)"
same,binding signal,[5],"1.48 fold enrichment (6-mer frequency, TF over GST control)"
same,binding signal,[6],"1.5 fold enrichment (6-mer frequency, TF over GST control)"
same,binding signal,[7],"1.49 fold enrichment (6-mer frequency, TF over GST control)"
same,binding signal,[8],"1.35 fold enrichment (6-mer frequency, TF over GST control)"
same,binding signal,[9],"1.14 fold enrichment (6-mer frequency, TF over GST control)"
same,binding signal,[10],"1.51 fold enrichment (6-mer frequency, TF over GST control)"
